Test results taken from the supplement of paper PMC6555819.

Legend:
Test in all cases: PBM binding z-score (relative to random genomic background probes); higher = stronger binding; sequences stand for … in GC…GCGATTGACAGCGTAGAATGAAGG
[1] = tested on: RARb homodimer (NR concentration 270 nM)
Procedure, shortened: (§1)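 Ligand-free nuclear receptor dimers were bound for 1 h to custom Agilent 4×180K protein-binding microarrays. Detection used antibodies against each partner (one per run). Binding z-scores rest on regression-normalized fluorescence, with random background probes as the reference.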

[2] = tested on: RARg:RXRa (NR concentration 270 nM, RXRa partner concentration 90 nM)
Procedure, shortened: as §1

[3] = tested on: RARg homodimer (NR concentration 270 nM)
Procedure, shortened: as §1

[4] = tested on: RXRa DBDmut IVT, anti-RXR (DBD mutation: RXRa K156A/R161A, NR concentration 90 nM)
Procedure, shortened: as §1

[5] = tested on: RXRa homodimer (NR concentration 180 nM)
Procedure, shortened: as §1

[6] = tested on: THRa:RXRa (NR concentration 90 nM, RXRa partner concentration 90 nM)
Procedure, shortened: as §1

[7] = tested on: THRa homodimer (NR concentration 90 nM)
Procedure, shortened: as §1

[8] = tested on: VDR homodimer (NR concentration 270 nM)
Procedure, shortened: as §1

Sequence	PBM binding z-score [1]	PBM binding z-score [2]	PBM binding z-score [3]	PBM binding z-score [4]	PBM binding z-score [5]	PBM binding z-score [6]	PBM binding z-score [7]	PBM binding z-score [8]
CCTACTGCGCCATTCAGAGGTCATTGATCATATG	3.92	3.36	2.53	1.73	3.92	3.37	2.07	3.47
CCGACTGGGGCAAGGCTACCATAACGCACAGCCA	0.53	0.348	0.614	-0.842	0.0101	-0.203	-0.4	-0.136
CGTCCAAGGTCAAAGCTAGGTCAGTGAAAGCATT	5.03	7.9	7.36	4.1	6.47	4.57	2.86	3.7
ATCGAAAGGTCGTGAGGTGAGTATCCAGAAAGGC	2.99	4.59	3.92	1.15	5.24	3.28	1.55	0.852
ATCGAAAGGTCGACGATGTGAGTATACACCGTTT	2.66	3.8	3.82	1.13	4.27	1.91	-0.483	0.438
ATCTCTAGGTAACAACTTCAGTGAAAGAGAGGAC	0.514	0.787	0.752	-0.232	0.536	1.14	0.654	0.576
CGTCAAAGTTCAAGGAAACGTAACAGAAAGCAGC	3.35	4.85	5.68	4.06	3.84	1.49	-0.29	2.61
TCTAGTTGGTCAAAGGTCACAAACTCGAAATGCG	4.92	6.76	6.07	1.79	7.88	3.84	1.73	2.43
CCTACTGGGCCATTCACAGGTCATTGATCATATG	2.72	2.69	1.66	0.46	1.34	2.01	0.728	1.17
CCTACTGGGCCAAAAAGGTCGTTGATGCCGATAA	1.92	1.18	0.763	0.0571	1.38	1.26	-0.297	1.13
ACAGACAGGTGATGGAGGTAACTCAGGCTATCAT	0.431	0.0912	0.339	-0.505	0.156	1.05	0.503	-0.164
TCATATACGTAAAAGGTGAAAGTCGGTGTGGTAA	1.94	1.27	0.986	1.98	2.01	1.36	0.293	0.435
CCGACTGGGGCAAGGTTACAATAACGCACAGCCA	1.47	1.1	1.24	-0.315	1.27	1.09	-0.205	0.439
TTACCAAGGTGAGCTGAGGTCGTAGATCCAACTC	1.66	1.5	1.13	-0.577	1.72	4.78	1.9	0.82
GCAGCTAGGTCAGGTTGGTCAGCTAACGGGTACG	2.83	2.31	3.77	0.319	1.04	1.57	0.4	0.351
CCTACTGGGCCATCAGGTCGTTGATATCAACGTT	0.879	0.238	0.401	0.0318	0.133	1.42	1.06	0.424
ACTAGTTGGTCAGCTAAGGTCACACACAATTCGG	4.54	4.33	4.53	1.25	4.2	5.21	5.38	2.63
AGAATGAGGTTATACGTAGATCAGAGAAGAAAGT	0.491	1.83	1.42	1.87	2.05	2.25	0.546	0.887
GTACCAAGGTCAATAGGTCGTTGATGAGTAGGCG	4.86	6.58	5.59	2.86	5.66	3.68	1.77	2.55

Sequence	PBM binding z-score [1]	PBM binding z-score [2]	PBM binding z-score [3]	PBM binding z-score [4]	PBM binding z-score [5]	PBM binding z-score [6]	PBM binding z-score [7]	PBM binding z-score [8]
TCTTGTAGATCAAAGGTGAAGAAAGCCGAAGCCT	0.902	0.905	0.395	0.392	1.75	0.776	-0.461	-0.594
ATCTCTAGGTAACCAAGTTCGGTGAATGCCGAAC	0.477	0.289	0.0649	0.0543	0.189	0.968	0.803	1.13
GCAGACAGGTGAAACGCAGATAACTCAGGGTGGC	-0.0268	0.355	0.45	-0.555	0.883	0.121	-0.589	-0.804
AGAAGGAGGTTATTAAGATCAGGGAATTGCGGTC	1.32	0.881	0.837	0.39	1.36	1.18	0.884	1.23
TCTCCGAGGACACGAAAGGTCAGAGCTCGACATC	4.77	4.91	5.54	1.34	4.12	4.36	2.74	1.31
CCTCGGAGGATAGAAGGTCAGAGCTGTCCGCTTT	2.9	2.17	2.05	-0.11	1.52	1.66	-0.386	-0.101
ATATGAAGGTTAAGGGTCATTCAGGTTGGTTCGC	4.38	5.3	3.81	2.14	7.12	3.95	1.5	4.67
ATAGGTAGGTTAAGGGTCATTCAGGTTGGTTCGC	4.42	5.12	3.74	2	6.15	3.71	2.58	4.7
TCTTGTAGATCAACAGGATGTTAAGAAAGATCGA	-0.63	0.136	0.033	0.72	0.385	-0.148	-0.851	-0.332
CCGACTGGGGCAGAAAGTTTACCATACCATCCGG	0.899	-0.0805	0.478	-0.44	-0.178	-0.72	-0.708	0.157
CCTATTAGTTGACCATAAGAGCAACCGAAGCTCG	0.851	0.678	0.927	0.811	0.6	0.468	0.721	1.03
CTCGAAAGGTCGTGATCAGGTGAGTATACCAAAC	2.66	4.85	3.85	1.9	4.72	4.04	0.717	0.668
ACAGACAGGTGATGAAGGTAACTAAGGCTATCAT	0.434	0.422	0.552	-0.521	0.185	1.28	0.245	-0.317
AGAATGAGGTTTAGATCAGGGAAACAGAATACAT	-0.22	-0.0854	0.196	-0.146	-0.129	0.678	-0.242	0.0888
GCGACTGAGGCAAAGCAGGTTACCATAAGGTTGG	0.0198	0.00383	-0.272	-0.374	0.123	1.54	-0.231	-0.64
TCATATAGCTAATACAGGTGAAAGTCGGCATCTA	-0.00242	0.298	0.338	1.09	0.758	0.42	-0.541	-0.107
AGAATGAGGTTACCGAAGATCAGGGAAACGCTTG	0.586	2.27	1.76	1.5	2.87	3.05	0.672	0.193
CGAACTAGGTCATTGACAGGACAGTAAATAGTAA	2.73	4.76	4.54	2.6	2.84	2.74	0.723	1.03
ATCGAAAGCTCGAGGTGAGTATAGAGAAAGGGAA	-0.503	0.0363	0.189	-0.888	-0.0727	0.963	-0.199	-0.71

Sequence	PBM binding z-score [1]	PBM binding z-score [2]	PBM binding z-score [3]	PBM binding z-score [4]	PBM binding z-score [5]	PBM binding z-score [6]	PBM binding z-score [7]	PBM binding z-score [8]
AGAATGAGGTTATTAAGATCAGGGAATTGCGGTC	1.05	1.17	0.93	1.91	1.89	2.18	0.599	0.931
ACAGACAGGTGATGAAGGTAACTTAGGCTATCAT	0.348	0.286	0.467	-0.093	0.298	0.532	0.0402	0.0918
CTACCAAGGTGAGCAAGGTCGTTGATTACTATTC	1.65	0.951	0.78	0.939	1.03	2.77	1.29	1.42
CCTAGCAGGCCAGCGTCACTCAAGCATTTCGCTT	-0.555	-0.553	-0.578	-0.0144	-0.744	-0.634	-0.783	-0.635
TGAATGAGGATAAAGATCAGGGAACGTGGCGTCG	-0.895	0.0209	0.399	-0.871	-0.0726	1.33	0.0902	-0.316
GCTCGGAGGACAAGGTCATAGCTTTGTCCGTAGA	3.41	4.23	3.99	1.8	4.34	3.56	2.14	2.26
TCAGAAAGGTGAAGGTAACTCAGGTACGCAGTCG	2.08	2.32	2.52	1.64	2.41	2.01	0.472	0.477
TAGCCTATGTCATTGGGCCAGTATAGTACGCATC	-0.0367	0.242	0.413	-0.587	0.472	-0.314	-0.671	-0.244
CGAACTAGGACAGAACAGGACAGTGAAGGATGAT	0.214	0.299	0.538	-0.164	0.23	0.492	-0.221	-0.157
CAGCCTAGGTCAGGGCCAGTATAGGAGGAACGTT	2.58	3.08	3.8	-0.416	1.54	2.11	0.526	-0.18
GCTTCTAGGTCAGGTTGGTCAGCTAACGGGTACG	2.86	2.88	3.68	0.783	1.08	2.47	1.63	0.679
CGTCAAAGTTCAACTACGGTAACGTAAAGCACGC	4.21	5.89	6.48	4.64	5.18	4.23	-0.22	3.69
CAAACTAGGTAAAGGTCAAAGTCGGTTTGTGCCA	4.92	6.24	5.71	2.3	6.98	3.87	1.05	2.8
TCTGCTAGGTCAGTTGGTCAGATAACGAGCTGCC	2.62	2.67	3.55	0.564	1.03	1.38	0.154	-0.455
ATCGTAAGGTCGAAGGTGAGTATACCCACCCGAA	1.59	2.97	2.44	1.58	3.4	2.98	1.59	0.909
CTTCCAAGGTGAACAAGGTCGTTGATTACTATTC	2.18	1.8	1.62	1.57	1.69	3.41	2.03	2.34
CAAACTAGGTCAAGAGGACAAAGTCCGCTTCCCG	3.78	4.36	5.19	1.45	2.74	3	1.29	0.916
CCGACTGGGGCAGAAAGGTTACCCTACCATCCGG	2.2	1.35	0.99	-0.847	1.43	1.07	-0.0158	-0.359
CAAACTAGGTCACAGAGATCAAAGTCCGTGCGTA	3.1	4.52	4.87	1.59	3.84	3.28	1.27	0.964
